Potency data for twelve compounds are collected here from PubChem BioAssay (Tox21).

A number with no mark means an inactive call. Records with an inconclusive call do not appear. Active and inactive are the calls of the source. Unless noted, the call rests on the fitted dose curve.

A short description of assay [1]: Nuclear factor erythroid 2-related factor 2/antioxidant responsive element (Nrf2/ARE) small molecule agonists: qHTS cell viability counter screen in human keratinocytes (AID 1919968; active means well fitted curve in the direction sought with a large enough effect in the repeat runs; an effect the other way counts as inactive or inconclusive; further: nearly all actives have a fitted effect of over 55% in size; further: potency means the concentration at half of the fitted maximal effect). The procedure, abridged:
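Cytotoxicity was multiplexed with the Nrf2/ARE luciferase assay in the same wells. Stably transfected HaCaT keratinocytes were treated with test compounds for 23 h at 37 C. Cell viability was then measured by CellTiter-Fluor fluorescence.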
Background: Quantitative high-throughput screening tests each substance at several concentrations.

The nature of assay [2]: Nuclear factor erythroid 2-related factor 2/antioxidant responsive element (Nrf2/ARE) small molecule agonists: luciferase reporter gene qHTS assay in human keratinocytes (AID 1919969). Further: nearly all actives have a fitted effect of over 35% in size. Further: potency means the concentration at half of the fitted maximal effect. On the technique in general: A reporter such as luciferase makes a cellular process visible.
In assay [3] the target is Gonadotropin-releasing hormone receptor (Homo sapiens) (UniProt P30968). In words: Human gonadotropin-releasing hormone receptor (GnRHR) small molecule agonists, calcium flux assay in GnRHR-HEK293 cells (AID 1920063). Further: nearly all actives have a fitted effect of over 35% in size. The procedure, abridged:
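Agonist activity was measured as intracellular calcium flux in HEK293 cells engineered to stably express human GnRHR. After dye loading for 1 hour at 37 C, compounds in DMSO were added and fluorescence was followed for 3 minutes.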
(Calcium assays in cells follow changes in intracellular calcium, usually with a dye or a luminescent sensor.)

Assay [4] addresses KiSS-1 receptor (Homo sapiens) (UniProt Q969F8). In words: Human kisspeptin (KISS1R) small molecule agonists, calcium flux assay in KISS1R-HEK293 cells (AID 1920064; active means well fitted curve in the direction sought with a large enough effect in the repeat runs; an effect the other way counts as inactive or inconclusive). The procedure, abridged:
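Agonist activity is monitored as intracellular calcium rise in engineered HEK293 cells carrying human KISS1R. Cells are dye-loaded for 1 h at 37 C before compound addition, and fluorescence is recorded for 3 min.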

Assay [5] is described as follows: p53 small molecule agonists, cell-based qHTS assay with human liver microsomes: qHTS cell viability counter screen (AID 1963579). Further: nearly all actives have a fitted effect of over 45% in size. Put shortly: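 After the 460/530 nm beta-lactamase read, CellTiter-Glo was added to the same wells and luminescence measured after 30 min at room temperature, giving viability of p53RE-bla cells treated 16 h with compounds plus microsomes and NADPH.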

Assay [6] is described as follows: p53 small molecule agonists, cell-based qHTS assay with rat liver microsomes: qHTS cell viability counter screen (AID 1963580). Further: nearly all actives have a fitted effect of over 45% in size. Put shortly: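 After the beta-lactamase ratio was read, CellTiter-Glo was added to the same wells and luminescence measured at 30 min; cells had been treated 16 h at 37 C with compounds, rat liver microsomes and NADPH (0.5 mg/mL final each).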

The target of assay [7] is 5-hydroxytryptamine receptor 2A (Homo sapiens) (UniProt P28223). As to the kind of experiment: 5-hydroxytryptamine receptor 2A (HTR2A) small molecule antagonists, cell-based qHTS assay (AID 1963586). Further: nearly all actives have a fitted effect of over 45% in size. The procedure, abridged:
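CHO cells stably expressing human HTR2A were plated for 18 h at 37 C, then loaded with calcium dye for 1 h. Compounds were preincubated 5 min at room temperature before DOI (4 nM solution) was added. Kinetic fluorescence was read for 3 min.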

For assay [8] the target is unchanged. In words: 5-hydroxytryptamine receptor 2A (HTR2A) small molecule agonists, cell-based qHTS assay (AID 1963587). Further: nearly all actives have a fitted effect of over 30% in size. Further: potency means the concentration at half of the fitted maximal effect. Put shortly:
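CHO cells stably expressing human HTR2A, plated 18 h, loaded with calcium dye 1 h at 37 C. Agonist mode: compounds added and intracellular calcium fluorescence recorded kinetically for 2 min at 1 sec intervals.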

The target of assay [9] is Muscarinic acetylcholine receptor M1 (Homo sapiens) (UniProt P11229). In words: Cholinergic receptor muscarinic 1 (CHRM1) small molecule antagonists, cell-based qHTS assay (AID 1963588). Further: nearly all actives have a fitted effect of over 40% in size. The procedure, abridged:
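Compounds were tested at 15 concentrations in three independent runs. Dye-loaded CHRM1-CHO cells were exposed 5 min at room temperature before stimulation by acetylcholine added at 50nM. Intracellular calcium was read kinetically on FDSS for 3 min.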

For assay [10] the target is unchanged. As to the kind of experiment: Cholinergic receptor muscarinic 1 (CHRM1) small molecule agonists, cell-based qHTS assay (AID 1963589). Further: nearly all actives have a fitted effect of over 35% in size. The procedure, abridged:
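Cells were plated and incubated 18 h at 37 C/5% CO2, loaded with calcium dye for 1 h at 37 C, then treated with compounds in DMSO. Fluorescence was recorded kinetically at 1 sec intervals.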

Assay [11] can be described thus: cAMP Responsive Elements (CRE) small molecule agonists, cell-based qHTS assay (AID 1963590). The procedure, abridged: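 Cells carrying a CRE-driven beta-lactamase reporter (HEK 293T) are seeded, incubated overnight (18 h), and treated with test compounds for 3 h at 37 C; reporter activity is then detected with a FRET substrate after 2 h at room temperature.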
Assay [12] can be described thus: cAMP Responsive Elements (CRE) small molecule antagonists, cell-based qHTS assay (AID 1963591; active means well fitted inhibition curve with a large enough effect in the signal ratio in the repeat runs, not every such curve was filed as active; the % refers to the signal ratio). Put shortly:
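Cells (CRE-bla HEK 293T, DMEM with 10% dialyzed FBS and 25 mM HEPES) are seeded and incubated 18 h. Compounds are added with NKH477 agonist at 0.25 uM final for 3 h, then FRET substrate for 2 h.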

For assay [13], the target named is Beta-2 adrenergic receptor (Homo sapiens) (UniProt P07550). As to the kind of experiment: Adrenergic beta2 receptor (ADRB2) small molecule antagonists, cell-based qHTS assay (AID 1963592). Further: series mostly up to about 92 µM; nearly all actives have a fitted effect of over 50% in size. Put shortly: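 Assay format: CHO-ADRB2 cells, 18-20hr seeding at 37C/5% CO2, then compound plus 1nM isoproterenol agonist mix for 0.5hr RT. Homogeneous time-resolved fluorescence cAMP detection after 1hr, expressed as 665/615 nm ratio.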
Beta-2 adrenergic receptor (Homo sapiens), sequence (P07550 whole entry, looked up): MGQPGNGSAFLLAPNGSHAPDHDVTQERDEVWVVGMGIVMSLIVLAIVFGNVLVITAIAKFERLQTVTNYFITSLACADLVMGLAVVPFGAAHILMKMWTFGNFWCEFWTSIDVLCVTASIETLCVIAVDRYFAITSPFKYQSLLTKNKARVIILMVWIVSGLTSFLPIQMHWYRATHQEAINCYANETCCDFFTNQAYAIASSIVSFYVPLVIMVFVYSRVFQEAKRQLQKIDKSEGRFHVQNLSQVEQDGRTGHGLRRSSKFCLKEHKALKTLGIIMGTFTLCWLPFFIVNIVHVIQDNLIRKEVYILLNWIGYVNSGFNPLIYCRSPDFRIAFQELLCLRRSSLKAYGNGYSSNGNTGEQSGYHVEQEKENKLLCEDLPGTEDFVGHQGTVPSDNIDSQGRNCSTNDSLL

Assay [14] concerns the target D(2) dopamine receptor (Homo sapiens) (UniProt P14416). In words: Dopamine D2 receptor (DRD2) small molecule agonists, cell-based qHTS assay (AID 1963594). Further: nearly all actives have a fitted effect of over 35% in size. Put shortly:
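HEK293 cells stably expressing human DRD2, pre-treated with PDE inhibitor Ro20-1724 (0.1 mM final) and compound 10 min at room temperature, then stimulated with NKH477 (200nM […]) for 30 min. cAMP read by HTRF (665/620 nm).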

The target is the same in assay [15]. In words: Dopamine D2 receptor (DRD2) small molecule antagonists, cell-based qHTS assay (AID 1963595; active means well fitted inhibition curve with a large enough effect in the signal ratio in the repeat runs, with a control signal flat; the % refers to the signal ratio; further: potency means the concentration at half of the fitted maximal effect). Put shortly:
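HEK293 cells stably expressing DRD2 were preincubated with 0.1 mM Ro20-1724, then with compound for 10 min at room temperature. Cells were stimulated with 200 nM NKH477 plus 12 nM quinpirole for 30 min, and cAMP was read by HTRF.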

The nature of assay [16]: G protein-coupled receptor (GPCR) small molecule agonists, calcium flux assay: HEK293 wild type cell line counter screen (AID 1920065). Put shortly: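 Seed cells, incubate 18 h (37 C, 5% CO2); add calcium dye, 1 h at 37 C; pin-transfer compounds, ATP control or DMSO; read fluorescence 480/540 nm each second for 3 min.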
The nature of assay [17]: p53 small molecule agonists, cell-based qHTS assay with human liver microsomes (AID 1963577). Further: potency means the concentration at half of the fitted maximal effect.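 On activation: p53 response element beta-lactamase reporter cells with liver microsomes plus NADPH.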 Put shortly:
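Steps: plate p53RE-bla cells, incubate 5 h at 37 C; add compound in DMSO; add microsomes (0.5 mg/mL final) and NADPH (0.5 mg/mL final); incubate 16 h at 37 C; add LiveBLAzer, 2 h RT; read fluorescence.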

Assay [18] is described as follows: p53 small molecule agonists, cell-based qHTS assay: qHTS cell viability counter screen (AID 1963581). Further: nearly all actives have a fitted effect of over 45% in size. Further: potency means the concentration at half of the fitted maximal effect. The procedure, abridged: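 Viability was counter-screened in parallel with the p53 agonist reporter by measuring intracellular ATP luminescence in the same HCT-116 p53RE-bla wells after 16 h compound treatment at 37 C.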
A short description of assay [19]: p53 small molecule agonists, cell-based qHTS assay (AID 1963582; active means well fitted activation curve with a large enough effect in the signal ratio in the repeat runs, not every such curve was filed as active; the % refers to the signal ratio; further: potency means the concentration at half of the fitted maximal effect). The procedure, abridged: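 Cells carrying a p53-responsive bla reporter are treated with test compounds for 16 h at 37 C; beta-lactamase activity is then detected with LiveBLAzer B/G FRET substrate after 2 h at room temperature.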
Assay [20] in a line: p53 small molecule agonists, cell-based qHTS assay with rat liver microsomes (AID 1963578). The procedure, abridged:
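Metabolic activation is supplied by rat liver microsomes with NADPH (each 0.5 mg/mL final). p53RE-bla cells incubate with compound 16 h at 37 C; reporter activity is measured by LiveBLAzer fluorescence.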

5-hydroxytryptamine receptor 2A (Homo sapiens), sequence (P28223 whole entry, looked up): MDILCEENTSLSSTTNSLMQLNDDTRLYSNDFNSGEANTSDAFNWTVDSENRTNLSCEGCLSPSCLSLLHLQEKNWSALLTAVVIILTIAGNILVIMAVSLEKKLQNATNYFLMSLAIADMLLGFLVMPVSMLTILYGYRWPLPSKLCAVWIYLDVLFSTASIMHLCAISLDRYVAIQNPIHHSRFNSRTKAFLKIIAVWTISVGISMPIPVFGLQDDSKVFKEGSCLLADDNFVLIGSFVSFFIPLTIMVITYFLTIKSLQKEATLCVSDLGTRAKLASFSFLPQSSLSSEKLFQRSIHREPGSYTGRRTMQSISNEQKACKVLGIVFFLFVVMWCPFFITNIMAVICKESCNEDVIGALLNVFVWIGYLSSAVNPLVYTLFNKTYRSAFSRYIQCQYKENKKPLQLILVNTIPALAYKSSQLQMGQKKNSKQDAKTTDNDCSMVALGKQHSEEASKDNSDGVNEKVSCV
KiSS-1 receptor (Homo sapiens), sequence (Q969F8 whole entry, looked up): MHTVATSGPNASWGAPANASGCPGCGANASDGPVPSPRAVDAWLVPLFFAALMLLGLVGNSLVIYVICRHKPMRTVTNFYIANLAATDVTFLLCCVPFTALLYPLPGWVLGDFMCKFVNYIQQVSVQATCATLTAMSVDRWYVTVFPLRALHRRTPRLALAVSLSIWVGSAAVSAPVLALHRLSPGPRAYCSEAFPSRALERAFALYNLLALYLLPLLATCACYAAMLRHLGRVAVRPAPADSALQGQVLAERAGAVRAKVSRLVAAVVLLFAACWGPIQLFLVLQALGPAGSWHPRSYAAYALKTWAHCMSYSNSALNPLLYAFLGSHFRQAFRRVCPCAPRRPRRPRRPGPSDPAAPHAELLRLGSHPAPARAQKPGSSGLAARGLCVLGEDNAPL
D(2) dopamine receptor (Homo sapiens), sequence (P14416 whole entry, looked up): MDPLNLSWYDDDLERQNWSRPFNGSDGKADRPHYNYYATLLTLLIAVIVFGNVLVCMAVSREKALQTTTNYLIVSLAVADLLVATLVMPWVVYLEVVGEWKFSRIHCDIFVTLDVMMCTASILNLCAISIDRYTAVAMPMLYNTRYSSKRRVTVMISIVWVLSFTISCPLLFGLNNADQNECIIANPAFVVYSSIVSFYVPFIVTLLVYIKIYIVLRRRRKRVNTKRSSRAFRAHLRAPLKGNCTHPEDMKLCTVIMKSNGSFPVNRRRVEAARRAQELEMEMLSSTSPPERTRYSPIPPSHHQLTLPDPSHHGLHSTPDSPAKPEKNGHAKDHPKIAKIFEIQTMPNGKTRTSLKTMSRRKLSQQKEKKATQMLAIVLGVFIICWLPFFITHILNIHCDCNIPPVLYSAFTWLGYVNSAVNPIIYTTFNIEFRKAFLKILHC
Gonadotropin-releasing hormone receptor (Homo sapiens), sequence (P30968 whole entry, looked up): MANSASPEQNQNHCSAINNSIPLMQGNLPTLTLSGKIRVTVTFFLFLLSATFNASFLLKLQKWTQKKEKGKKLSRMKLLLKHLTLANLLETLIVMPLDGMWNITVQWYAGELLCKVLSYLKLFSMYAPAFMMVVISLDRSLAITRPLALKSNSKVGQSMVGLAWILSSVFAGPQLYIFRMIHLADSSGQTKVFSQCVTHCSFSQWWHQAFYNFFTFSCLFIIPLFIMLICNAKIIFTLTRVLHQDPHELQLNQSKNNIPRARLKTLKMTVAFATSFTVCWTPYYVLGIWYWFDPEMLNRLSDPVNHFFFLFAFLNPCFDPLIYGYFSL
Muscarinic acetylcholine receptor M1 (Homo sapiens), sequence (P11229 whole entry, looked up): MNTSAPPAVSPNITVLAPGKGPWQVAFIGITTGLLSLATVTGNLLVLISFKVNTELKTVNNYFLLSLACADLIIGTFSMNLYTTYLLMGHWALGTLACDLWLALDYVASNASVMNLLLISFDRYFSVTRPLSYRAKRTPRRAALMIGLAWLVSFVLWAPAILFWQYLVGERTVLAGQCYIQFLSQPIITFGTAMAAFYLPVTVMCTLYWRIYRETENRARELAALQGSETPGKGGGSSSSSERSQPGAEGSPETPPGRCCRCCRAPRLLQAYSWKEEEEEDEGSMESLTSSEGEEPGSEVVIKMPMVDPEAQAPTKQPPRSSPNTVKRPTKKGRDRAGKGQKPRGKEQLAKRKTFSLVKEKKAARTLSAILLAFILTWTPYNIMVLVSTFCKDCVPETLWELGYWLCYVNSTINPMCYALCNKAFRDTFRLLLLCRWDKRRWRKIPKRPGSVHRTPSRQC

Take `CCC1CCC(=O)O1` (stereo unspecified): the Potency entry in assay [1], in assay [2], in assay [3], in assay [4], in assay [5] and in assay [6] was “inactive” in each case. Also, the Potency result in assay [7], in [8], in assay [9], in assay [10], in assay [11] and in assay [12] was “inactive” throughout. Also, the Potency entry in assay [13], in assay [14] and in [15] was “inactive” each time.

For `C#CC1(O)CCCCC1`, the Potency entry in assay [1], in [2], in assay [3], in assay [16], in [17] and in assay [5] was “inactive” throughout. Besides, the Potency result in assay [6], in assay [18], in assay [19], in assay [7], in [9] and in assay [10] was “inactive” throughout. For the same compound, the Potency result in [11], in assay [12], in [13], in [14] and in assay [15] was “inactive” in each case.

On to `COc1ccc(C(c2ccc(OC)cc2)C(Cl)(Cl)Cl)cc1`, for which the Potency is 19.2 µM (active) in [1] and 27.1 µM (active) in assay [2]. The Potency result in assay [3], in assay [16], in [17], in assay [20], in [5] and in [6] was “inactive” in each case. In addition, the Potency result in [7], in [8] and in [13] was “inactive” in each case.

For the compound `CCO[C@H]1O[C@@H]2OC3(C)CC[C@H]4[C@H](C)CC[C@@H]([C@H]1C)[C@@]24OO3`, the Potency result in assay [1], in assay [2], in [3], in assay [16], in assay [17] and in [20] was “inactive” throughout. The Potency entry in assay [5], in assay [6], in [18], in assay [19], in assay [7] and in assay [9] was “inactive” throughout. Also, the Potency result in [10], in [11], in assay [13], in assay [14] and in [15] was “inactive” throughout.

As for `CCN(CC)CCOC(=O)C(O)(c1ccccc1)c1ccccc1`, the Potency entry in assay [1], in assay [2], in assay [3], in assay [16], in [17] and in assay [20] was “inactive” throughout. Besides, the Potency entry in [5], in assay [6], in assay [18], in assay [19], in assay [11] and in assay [12] was “inactive” each time. The Potency entry in assay [13], in assay [14] and in assay [15] was “inactive” each time. Besides, in assay [8], the Potency is 1.34 µM (active).

Consider `CCNc1nc(Cl)nc(NC(C)(C)C)n1`, for which the Potency result in [1], in assay [2], in assay [3], in assay [4], in assay [5] and in assay [6] was “inactive” in each case. The Potency result in assay [18], in assay [7], in assay [8], in [9], in assay [10] and in assay [12] was “inactive” each time. The Potency result in assay [13], in assay [14] and in assay [15] was “inactive” throughout.

Take `Cc1ccccc1OP(=O)(Oc1ccccc1C)Oc1ccccc1C`: the Potency entry in [1], in assay [3], in assay [16], in [6], in assay [18] and in assay [7] was “inactive” throughout. Also, the Potency result in assay [8], in assay [9], in [10], in assay [12] and in [14] was “inactive” throughout. Further, the Potency in assay [2] is 48.8 µM (active); in [17], 1.83 µM (active).

For `[CH3][Hg][Cl]`, the Potency in [1] was 6.09 µM (active); in assay [2], 2.43 µM (active); in assay [19] it was 36.3 µM (active); in assay [8], 38.8 µM (active). In addition, the Potency entry in [4], in assay [16], in [17], in assay [20], in assay [5] and in assay [6] was “inactive” throughout. For the same compound, the Potency result in assay [18], in [9], in [10], in assay [12], in assay [14] and in assay [15] was “inactive” throughout.

As to `Nc1ccc2c(c1)Cc1ccccc1-2`, the Potency result in assay [1], in assay [2], in [3], in [16], in assay [5] and in [6] was “inactive” in each case. Further, the Potency result in assay [18], in assay [7], in assay [8], in assay [9], in assay [10] and in assay [12] was “inactive” in each case.

For `O=[N+]([O-])c1cccc2c([N+](=O)[O-])cccc12`, the Potency result in [1], in assay [3], in assay [16], in assay [6], in assay [7] and in assay [8] was “inactive” each time. The Potency entry in [9], in assay [10], in assay [13], in [14] and in assay [15] was “inactive” each time. Further, the Potency in [2] was 61.4 µM (active); in assay [18], 23.1 µM (active).

For `CC(C)(C)NCC(O)c1cc(Cl)c(N)c(C(F)(F)F)c1` (stereo unspecified), the Potency result in assay [1], in assay [2], in assay [4], in [16], in [17] and in assay [20] was “inactive” in each case. Also, the Potency entry in assay [5], in assay [6], in assay [19], in [7], in assay [8] and in assay [9] was “inactive” each time. Further, the Potency entry in assay [10], in [12] and in assay [14] was “inactive” in each case. For the same compound, the Potency in assay [15] is 0.0084 µM (active).

Regarding `CC(O)CCl` (stereo unspecified), the Potency result in [1], in assay [2], in [3], in assay [16], in assay [5] and in assay [6] was “inactive” in each case. The Potency entry in assay [18], in assay [7], in [8], in [9], in assay [11] and in assay [12] was “inactive” each time. For the same compound, the Potency result in assay [13], in assay [14] and in [15] was “inactive” each time.
